Measured values: PubChem BioAssay (NCATS)
The source made the active and inactive calls. Calls follow the shape of the dose curve; as a rule, active = well fitted curve in the direction sought with a large enough effect; inconclusive = small, poorly fitted or top-dose-only effect, or another doubt; inactive = no such curve, though single readings can be large or run the other way.

These molecules were tested against Methanococcus maripaludis chaperonin (MmCpn) (UniProt Q6LX38) (assay: High-Throughput Screening for Modulators of Cytosolic Chaperonin Activity: MmCpn Primary Screen (AID 488978)). Conditions: Purified MmCpn ATPase activity, ADP HTRF detection, 10 min; series mostly up to 76.9 µM.
From the text: Chaperonins are key components of the cellular chaperone machinery. These large complexes consist of two stacked 7-9 membered rings, each containing a central cavity. Substrates are folded within the cavity in an ATP-dependent manner. TRiC is a complex of eight different, essential proteins. As each of the genes encoding the eight subunits is essential for cell viability and no protocol has been developed to overexpress this enzyme to high levels, several groups have turned to the archaeal homolog of TRiC from Methanococcus maripaludis (MmCpn) as a model system for the study of the type II chaperonin family.
MmCpn was kindly provided by the laboratory of Judith Frydman.
1. Dispense 1.5 ul enzyme of either TriC at 100 nM or MmCpn at 50 nM final concentration.
2. Transfer 23 nl of compound to plate, incubate 5 min at RT.
3. 1.5 ul ATP at 30 uM at final concentration dispensed into plate.
4. Incubate for 10 minutes at 37C (MmCPN), 30C (TriC).
5. 3 ul of the Cisbio ADP Transcreener HTRF detection reagent prepared according to protocol dispensed into plate.
6. Incubate for 5 minutes.
7. Read using EnVision plate reader at Excitation = 320nm and Emission = 590nm, 665nm

Sequence of Methanococcus maripaludis chaperonin (MmCpn) (Q6LX38 1-543): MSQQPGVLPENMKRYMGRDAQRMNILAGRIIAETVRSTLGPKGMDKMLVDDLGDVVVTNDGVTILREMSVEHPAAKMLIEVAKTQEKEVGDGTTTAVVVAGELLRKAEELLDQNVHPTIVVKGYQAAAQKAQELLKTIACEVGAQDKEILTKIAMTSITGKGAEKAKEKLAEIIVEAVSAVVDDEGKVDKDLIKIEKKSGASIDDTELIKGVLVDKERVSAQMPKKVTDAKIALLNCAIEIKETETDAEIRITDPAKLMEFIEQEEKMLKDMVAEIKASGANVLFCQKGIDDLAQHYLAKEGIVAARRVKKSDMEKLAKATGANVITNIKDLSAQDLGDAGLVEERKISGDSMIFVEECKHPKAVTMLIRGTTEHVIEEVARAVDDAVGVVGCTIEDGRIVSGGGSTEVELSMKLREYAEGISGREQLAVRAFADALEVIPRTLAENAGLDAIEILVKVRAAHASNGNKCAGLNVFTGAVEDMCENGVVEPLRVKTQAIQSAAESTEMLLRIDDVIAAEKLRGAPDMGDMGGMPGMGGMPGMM

Row | Structure (SMILES) | outcome
1 | CC(N=C(NC#N)Nc1ccncc1)C(C)(C)C (stereo not given) | inactive
2 | O=C1NCN(c2ccccc2)C12CCN(CCCC(c1ccc(F)cc1)c1ccc(F)cc1)CC2 | inactive
3 | O=C(O)CN(CCN(CC(=O)O)CC(=O)O)CCN(CC(=O)O)CC(=O)O | inactive
4 | C#CCN(C)CCCOc1ccc(Cl)cc1Cl | inactive
5 | NC1=NCC2c3ccccc3Cc3ccccc3N12 (stereo not given) | inactive
6 | C[C@]12C=CC(=O)C=C1CC[C@H]1[C@@H]3C[C@@H](O)[C@](O)(C(=O)CO)[C@@]3(C)C[C@H](O)[C@@]12F | inactive
7 | CC(=O)OC(C)C[N+](C)(C)C (stereo not given) | inactive
8 | CC(C)(Oc1ccc(CCNC(=O)c2ccc(Cl)cc2)cc1)C(=O)O | inactive
9 | Cc1ccc(/C(=C\CN2CCCC2)c2ccccn2)cc1 | inactive
10 | CCCOc1ccccc1-c1nc2n[nH]nc2c(=O)[nH]1 | inactive
11 | NC(=O)N1c2ccccc2C=Cc2ccccc21 | inactive
12 | c1cnc(N2CCN(Cc3ccc4c(c3)OCO4)CC2)nc1 | inactive
13 | NS(=O)(=O)c1cc2c(cc1Cl)NC(C1CC3C=CC1C3)NS2(=O)=O (stereo not given) | inactive
14 | CCOC(=O)C1=C(C)NC(C)=C(C(=O)OC)C1c1cccc([N+](=O)[O-])c1 (stereo not given) | inactive
15 | OC(CCN1CCCCC1)(c1ccccc1)C1CCCCC1 (stereo not given) | inactive
16 | COc1ccc([C@@H]2Sc3ccccc3N(CCN(C)C)C(=O)[C@@H]2OC(C)=O)cc1 | inactive
17 | CC(=O)OCC1=C(C(=O)O)N2C(=O)[C@@H](NC(=O)Cc3cccs3)[C@H]2SC1 | inactive
18 | CC(C)NNC(=O)c1ccncc1 | inactive
19 | CCCNC(C)C(=O)Nc1ccccc1C (stereo not given) | inactive
20 | CCO/C([O-])=N/c1c[n+](N2CCOCC2)no1 | inactive

Row | Structure (SMILES) | outcome
21 | C[n+]1cc2c3c(ccc2c2ccc4cc5c(cc4c21)OCO5)OCO3 | inactive
22 | CCN1CCC[C@H]1CNC(=O)c1c(O)c(Cl)cc(Cl)c1OC | inactive
23 | CC(C)[N+](C)(CCOC(=O)C1c2ccccc2Oc2ccccc21)C(C)C | inactive
24 | COCCc1ccc(OCC(O)CNC(C)C)cc1 (stereo not given) | inactive
25 | CCCN(CCC)C(=O)C(CCC(=O)O)NC(=O)c1ccccc1 (stereo not given) | inactive
26 | O=c1[nH]c(=O)n([C@H]2C[C@H](O)[C@@H](CO)O2)cc1Br | inactive
27 | Cc1ccc(=O)n(-c2ccccc2)c1 | inactive
28 | O=C(O)CN(CCOCCOCCN(CC(=O)O)CC(=O)O)CC(=O)O | inactive
29 | CCN(CC)CC(=O)Nc1c(C)cccc1C | inactive
30 | C[C@@H](O)[C@H]1C(=O)N2C(C(=O)O)=C(SCCN=CN)C[C@H]12 | inactive
31 | C[C@]12CCC(=O)C=C1CC[C@@H]1[C@@H]2CC[C@@]2(C)[C@H]1CC[C@]2(O)C(=O)CO | inactive
32 | FC(F)(F)c1ccccc1-n1ccnc1 | inactive
33 | CN(C)CCOC(=O)COc1ccc(Cl)cc1 | inactive
34 | CCCCNc1c(C(=O)OCC)c(C)nc2c1cnn2CC | inactive
35 | Fc1ccc(C(c2ccc(F)cc2)N2CCN(C/C=C/c3ccccc3)CC2)cc1 | inactive
36 | CCn1nc(C(=O)O)c(=O)c2cc3c(cc21)OCO3 | inactive
37 | CC1=NS(=O)(=O)c2cc(Cl)ccc2N1 | inactive
38 | NC(=O)c1ncn([C@@H]2O[C@H](CO)[C@@H](O)[C@H]2O)c1O | inactive
39 | OCCN1CCN(CCCN2c3ccccc3C=Cc3ccccc32)CC1 | inactive
40 | COc1cc2c(cc1OC)-c1cc(=Nc3c(C)cc(C)cc3C)n(C)c(=O)n1CC2 | inactive
